# Test results as given in the supplement of paper PMC6992640.
# Experiments:
# HCI01 = cells of a triple-negative basal-like breast cancer xenograft; assay: cell viability of combination (% of vehicle); higher = less cytotoxic; conditions: 1 µM; 72 h; partner dose: 10 nM
# Method: (§1)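 PDX cells were treated for 72 h with each drug at 1 µM plus carfilzomib (10 nM; 100 nM for WHIM2). Luciferase viability is expressed as percent of vehicle.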
# UCD52 = cells of a triple-negative basal-like breast cancer xenograft; assay: as above; conditions: 1 µM; 72 h; partner dose: 10 nM
# Method: as §1
SMILES,cell viability of combination (HCI01),cell viability of combination (UCD52)
C=C(c1ccc(C(=O)O)cc1)c1cc2c(cc1C)C(C)(C)CCC2(C)C [Bexarotene] + CC(C)C[C@H](NC(=O)[C@H](CCc1ccccc1)NC(=O)CN1CCOCC1)C(=O)N[C@@H](Cc1ccccc1)C(=O)N[C@@H](CC(C)C)C(=O)[C@@]1(C)CO1 [Carfilzomib],71.8,79.6
C1=C\COCc2cc(ccc2OCCN2CCCC2)Nc2nccc(n2)-c2cccc(c2)COC/1 [Pacritinib] + CC(C)C[C@H](NC(=O)[C@H](CCc1ccccc1)NC(=O)CN1CCOCC1)C(=O)N[C@@H](Cc1ccccc1)C(=O)N[C@@H](CC(C)C)C(=O)[C@@]1(C)CO1 [Carfilzomib],58.2,57.9
Cc1ccc(C(=O)N(CCCN)C(c2nc3cc(Cl)ccc3c(=O)n2Cc2ccccc2)C(C)C)cc1 (stereo not given) + CC(C)C[C@H](NC(=O)[C@H](CCc1ccccc1)NC(=O)CN1CCOCC1)C(=O)N[C@@H](Cc1ccccc1)C(=O)N[C@@H](CC(C)C)C(=O)[C@@]1(C)CO1 [Carfilzomib],88.6,42.9
CCCCCCCCCCCC1=C(O)C(=O)C=C(O)C1=O [Embelin] + CC(C)C[C@H](NC(=O)[C@H](CCc1ccccc1)NC(=O)CN1CCOCC1)C(=O)N[C@@H](Cc1ccccc1)C(=O)N[C@@H](CC(C)C)C(=O)[C@@]1(C)CO1 [Carfilzomib],71.1,55.5
Nc1ccn(C2OC(CO)C(O)C2O)c(=O)n1 (stereo not given) [Cytarabine] + CC(C)C[C@H](NC(=O)[C@H](CCc1ccccc1)NC(=O)CN1CCOCC1)C(=O)N[C@@H](Cc1ccccc1)C(=O)N[C@@H](CC(C)C)C(=O)[C@@]1(C)CO1 [Carfilzomib],57.8,68.3
CNCCC(Oc1cccc2ccccc12)c1cccs1.Cl (stereo not given) [Duloxetine HCl] + CC(C)C[C@H](NC(=O)[C@H](CCc1ccccc1)NC(=O)CN1CCOCC1)C(=O)N[C@@H](Cc1ccccc1)C(=O)N[C@@H](CC(C)C)C(=O)[C@@]1(C)CO1 [Carfilzomib],81.6,62.4
CC(C)CC(NC(=O)CNC(=O)c1cc(Cl)ccc1Cl)B(O)O (stereo not given) + CC(C)C[C@H](NC(=O)[C@H](CCc1ccccc1)NC(=O)CN1CCOCC1)C(=O)N[C@@H](Cc1ccccc1)C(=O)N[C@@H](CC(C)C)C(=O)[C@@]1(C)CO1 [Carfilzomib],43.7,19.8
COC1=C(OC)C(=O)C(CCCCCCCCCCO)=C(C)C1=O [Idebenone] + CC(C)C[C@H](NC(=O)[C@H](CCc1ccccc1)NC(=O)CN1CCOCC1)C(=O)N[C@@H](Cc1ccccc1)C(=O)N[C@@H](CC(C)C)C(=O)[C@@]1(C)CO1 [Carfilzomib],82.8,62
CC(=O)c1cc2c(o1)C(=O)c1ccccc1C2=O [Napabucasin] + CC(C)C[C@H](NC(=O)[C@H](CCc1ccccc1)NC(=O)CN1CCOCC1)C(=O)N[C@@H](Cc1ccccc1)C(=O)N[C@@H](CC(C)C)C(=O)[C@@]1(C)CO1 [Carfilzomib],22.6,15.7
CCN(CC)CCCC(C)Nc1ccnc2cc(Cl)ccc12.O=P(O)(O)O.O=P(O)(O)O (stereo not given) [Chloroquine diphosphate] + CC(C)C[C@H](NC(=O)[C@H](CCc1ccccc1)NC(=O)CN1CCOCC1)C(=O)N[C@@H](Cc1ccccc1)C(=O)N[C@@H](CC(C)C)C(=O)[C@@]1(C)CO1 [Carfilzomib],64,52.9
Br.Cc1ccc(Sc2ccccc2N2CCNCC2)c(C)c1 + CC(C)C[C@H](NC(=O)[C@H](CCc1ccccc1)NC(=O)CN1CCOCC1)C(=O)N[C@@H](Cc1ccccc1)C(=O)N[C@@H](CC(C)C)C(=O)[C@@]1(C)CO1 [Carfilzomib],98.3,50.8
COCCn1c2c([n+](Cc3cnccn3)c1C)C(=O)c1ccccc1C2=O.[Br-] + CC(C)C[C@H](NC(=O)[C@H](CCc1ccccc1)NC(=O)CN1CCOCC1)C(=O)N[C@@H](Cc1ccccc1)C(=O)N[C@@H](CC(C)C)C(=O)[C@@]1(C)CO1 [Carfilzomib],25.5,17.4
COc1cccc2c1C(=O)c1c(O)c3c(c(O)c1C2=O)C[C@@](O)(C(C)=O)C[C@@H]3O[C@H]1C[C@H](N)[C@H](O)[C@H](C)O1.Cl [Daunorubicin HCl] + CC(C)C[C@H](NC(=O)[C@H](CCc1ccccc1)NC(=O)CN1CCOCC1)C(=O)N[C@@H](Cc1ccccc1)C(=O)N[C@@H](CC(C)C)C(=O)[C@@]1(C)CO1 [Carfilzomib],79.9,17.1
CO[C@H]1C[C@@H]2CC[C@@H](C)[C@@](O)(O2)C(=O)C(=O)N2CCCC[C@H]2C(=O)O[C@H]([C@H](C)C[C@@H]2CC[C@@H](OC(=O)C(C)(CO)CO)[C@H](OC)C2)CC(=O)[C@H](C)/C=C(\C)[C@@H](O)[C@@H](OC)C(=O)[C@H](C)C[C@H](C)/C=C/C=C/C=C/1C [Temsirolimus] + CC(C)C[C@H](NC(=O)[C@H](CCc1ccccc1)NC(=O)CN1CCOCC1)C(=O)N[C@@H](Cc1ccccc1)C(=O)N[C@@H](CC(C)C)C(=O)[C@@]1(C)CO1 [Carfilzomib],72.4,49.5
CC(C)COc1ccc(CNC(=O)N(Cc2ccc(F)cc2)C2CCN(C)CC2)cc1 [Pimavanserin] + CC(C)C[C@H](NC(=O)[C@H](CCc1ccccc1)NC(=O)CN1CCOCC1)C(=O)N[C@@H](Cc1ccccc1)C(=O)N[C@@H](CC(C)C)C(=O)[C@@]1(C)CO1 [Carfilzomib],76.1,62.4
CC(C)CC(NC(=O)C(NC(=O)c1cccc(-c2ccccc2)n1)C(C)O)B(O)O (stereo not given) + CC(C)C[C@H](NC(=O)[C@H](CCc1ccccc1)NC(=O)CN1CCOCC1)C(=O)N[C@@H](Cc1ccccc1)C(=O)N[C@@H](CC(C)C)C(=O)[C@@]1(C)CO1 [Carfilzomib],42.4,20.1
CN1CCCC1CCOC(C)(c1ccccc1)c1ccc(Cl)cc1.O=C(O)C=CC(=O)O (stereo not given) [Clemastine Fumarate] + CC(C)C[C@H](NC(=O)[C@H](CCc1ccccc1)NC(=O)CN1CCOCC1)C(=O)N[C@@H](Cc1ccccc1)C(=O)N[C@@H](CC(C)C)C(=O)[C@@]1(C)CO1 [Carfilzomib],77.2,61.1
C=C1C(=CC=C2CCCC3(C)C2CCC3C(C)CCCC(C)(C)O)CC(O)CC1O (stereo not given) [Calcitriol] + CC(C)C[C@H](NC(=O)[C@H](CCc1ccccc1)NC(=O)CN1CCOCC1)C(=O)N[C@@H](Cc1ccccc1)C(=O)N[C@@H](CC(C)C)C(=O)[C@@]1(C)CO1 [Carfilzomib],53.8,38.4
CC(CCC(=O)O)C1CCC2C3CCC4CC(O)CCC4(C)C3CCC12C (stereo not given) [Lithocholic Acid] + CC(C)C[C@H](NC(=O)[C@H](CCc1ccccc1)NC(=O)CN1CCOCC1)C(=O)N[C@@H](Cc1ccccc1)C(=O)N[C@@H](CC(C)C)C(=O)[C@@]1(C)CO1 [Carfilzomib],67.4,60.5
Cc1ccc(-n2[nH]c(C)c(NN=C3C=CC=C(c4cccc(C(=O)O)c4)C3=O)c2=O)cc1C [Eltrombopag] + CC(C)C[C@H](NC(=O)[C@H](CCc1ccccc1)NC(=O)CN1CCOCC1)C(=O)N[C@@H](Cc1ccccc1)C(=O)N[C@@H](CC(C)C)C(=O)[C@@]1(C)CO1 [Carfilzomib],74.8,58.8
Oc1c(Cl)cc(Cl)c2cccnc12 [Chloroxine] + CC(C)C[C@H](NC(=O)[C@H](CCc1ccccc1)NC(=O)CN1CCOCC1)C(=O)N[C@@H](Cc1ccccc1)C(=O)N[C@@H](CC(C)C)C(=O)[C@@]1(C)CO1 [Carfilzomib],79.4,62.4
COc1cc(Nc2ncc(F)c(Nc3ccc4c(n3)N(COP(=O)(O)O)C(=O)C(C)(C)O4)n2)cc(OC)c1OC [Fostamatinib (R788)] + CC(C)C[C@H](NC(=O)[C@H](CCc1ccccc1)NC(=O)CN1CCOCC1)C(=O)N[C@@H](Cc1ccccc1)C(=O)N[C@@H](CC(C)C)C(=O)[C@@]1(C)CO1 [Carfilzomib],119,64.9
CN(C(=O)CN(CCO)CC(=O)N(C)C(C)(C)Cc1ccccc1)C(C)(C)Cc1ccccc1 [Oxethazaine] + CC(C)C[C@H](NC(=O)[C@H](CCc1ccccc1)NC(=O)CN1CCOCC1)C(=O)N[C@@H](Cc1ccccc1)C(=O)N[C@@H](CC(C)C)C(=O)[C@@]1(C)CO1 [Carfilzomib],70.7,66.5
CC[C@@H]1/C=C(\C)C[C@H](C)C[C@H](OC)[C@H]2O[C@@](O)(C(=O)C(=O)N3CCCC[C@H]3C(=O)O[C@H](/C(C)=C/[C@@H]3CC[C@H](Cl)[C@H](OC)C3)[C@H](C)[C@@H](O)CC1=O)[C@H](C)C[C@@H]2OC [Pimecrolimus] + CC(C)C[C@H](NC(=O)[C@H](CCc1ccccc1)NC(=O)CN1CCOCC1)C(=O)N[C@@H](Cc1ccccc1)C(=O)N[C@@H](CC(C)C)C(=O)[C@@]1(C)CO1 [Carfilzomib],95.7,49.2
CO[C@H]1/C=C/O[C@@]2(C)Oc3c(C)c(O)c4c(O)c(c(/C=N/N5CCN(C6CCCC6)CC5)c(O)c4c3C2=O)NC(=O)/C(C)=C\C=C\[C@H](C)[C@H](O)[C@@H](C)[C@@H](O)[C@@H](C)[C@H](OC(C)=O)[C@@H]1C [Rifapentine] + CC(C)C[C@H](NC(=O)[C@H](CCc1ccccc1)NC(=O)CN1CCOCC1)C(=O)N[C@@H](Cc1ccccc1)C(=O)N[C@@H](CC(C)C)C(=O)[C@@]1(C)CO1 [Carfilzomib],78.8,58.6
